Consider seven molecules from the supplement of paper PMC11628255, “Interference of metal ions on the bioluminescent signal of firefly, Renilla, and NanoLuc luciferases in high-throughput screening assays” (Frontiers in Chemistry, 2024).

The subject of this test is NanoLuc luciferase (NLuc). The experiment in a line: residual bioluminescent signal relative to negative (DMSO) control; higher = less interference (more residual luciferase signal). As to the method:
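Purified luciferase (FLuc 10 nM + 10 uM D-luciferin; NLuc 10 pM + 10 uM furimazine; RLuc 50 pM + 2 uM coelenterazine) in 384-well plates; metal salt pre-incubated with enzyme 10 min at RT, substrate added and luminescence read after 10 min. Signal normalised to plate DMSO negative control (% N_VALUE = x/mean neg *100); triplicate wells at 0.01, 1 and 5 mM salt.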

[1] abbreviates: metal salt concentration 0.01 mM, HEPES conditions (100 mM HEPES, 0.1% BSA, pH 7.5).
Where [2] appears, read: metal salt concentration 0.01 mM, screening conditions (PBS, 0.1% BSA, pH 7.4).
Where [3] appears, read: metal salt concentration 1 mM, HEPES conditions (100 mM HEPES, 0.1% BSA, pH 7.5).
The mark [4] stands for this setting: metal salt concentration 1 mM, screening conditions (PBS, 0.1% BSA, pH 7.4).
Where [5] appears, read: metal salt concentration 5 mM, HEPES conditions (100 mM HEPES, 0.1% BSA, pH 7.5).
Setting [6] is: metal salt concentration 5 mM, screening conditions (PBS, 0.1% BSA, pH 7.4).

± gives the standard deviation of the averaged measurements.

As to `CC#N.CC#N.CC#N.CC#N.F[B-](F)(F)F.[Cu+]` [tetrakis(acetonitrile)copper(I) tetrafluoroborate], the residual bioluminescent signal by setting is: under setting [1], 92.6 ± 2.9%; under setting [2], 90 ± 3%; under setting [3], 0.251 ± 0.095%; under setting [4], 0.838 ± 0.074%; under setting [5], 0.149 ± 0.095%; under setting [6], 0.354 ± 0.31%.

As to `O.O.O.O.O.O.O.O.O.O.O=S(=O)([O-])[O-].[Na+].[Na+]` [sodium sulfate], the residual bioluminescent signal by setting is: under setting [1], 96 ± 3.7%; under setting [2], 96.8 ± 5%; under setting [3], 96.8 ± 4%; under setting [4], 96 ± 4.3%; under setting [5], 98.4 ± 1.1%; under setting [6], 95.6 ± 4.4%.

Regarding `O=S(=O)([O-])[O-].[Mn+2]` [manganese(II) sulfate], the residual bioluminescent signal is, setting by setting: under setting [1], 93.9 ± 2.1%; under setting [2], 96.1 ± 2.1%; under setting [3], 95 ± 3%; under setting [4], 92.7 ± 1.3%; under setting [5], 96 ± 1.4%; under setting [6], 73.4 ± 2.1%.

With `O.O.O.O.O.O.O.O=S(=O)([O-])[O-].[Mg+2]` [magnesium sulfate], the residual bioluminescent signal by setting is: under setting [1], 91 ± 1.1%; under setting [2], 97.44 ± 0.7%; under setting [3], 99 ± 1.7%; under setting [4], 95.09 ± 0.87%; under setting [5], 107 ± 3.1%; under setting [6], 95.5 ± 2.1%.

For `[Cl][Fe]([Cl])[Cl]` [iron(III) chloride], the residual bioluminescent signal runs as follows: under setting [1], 90.2 ± 4%; under setting [2], 93 ± 3%; under setting [3], 0.54 ± 0.37%; under setting [4], 53.4 ± 2.6%; under setting [5], 0.188 ± 0.081%; under setting [6], 0.189 ± 0.24%.

`[Cl][Fe][Cl]` [iron(II) chloride]: the residual bioluminescent signal was 95.6 ± 6% under setting [1]; 99.7 ± 4.5% under setting [2]; 2.39 ± 1.2% under setting [3]; 10.5 ± 2.6% under setting [4]; 0.172 ± 0.13% under setting [5]; 0.779 ± 0.37% under setting [6].

Take `O=S(=O)([O-])[O-].[Fe+2]` [iron(II) sulfate]: the residual bioluminescent signal is 92.06 ± 0.82% under setting [1]; 97.1 ± 1.1% under setting [2]; 12.2 ± 3.3% under setting [3]; 29 ± 1.3% under setting [4]; 0.329 ± 0.23% under setting [5]; 1.15 ± 0.23% under setting [6].
